Compound activity from PubChem.
Rows were chosen to be rich in hits. Some 2.4% of all compounds tested hit in one or more screens of this group.
M1 PAM = potentiates human M1 receptor response to acetylcholine; hit rate 0.088% among 360,000; AID 588819; activation, % at 3 µM; CHO-K1 hM1, Fluo-8 calcium fluorescence, ACh EC20; 0% = ACh EC20, 100% = maximal ACh; in the data active = activation above about 19%, passing the limit was not always enough
Target sequence (P11229 whole entry, looked up): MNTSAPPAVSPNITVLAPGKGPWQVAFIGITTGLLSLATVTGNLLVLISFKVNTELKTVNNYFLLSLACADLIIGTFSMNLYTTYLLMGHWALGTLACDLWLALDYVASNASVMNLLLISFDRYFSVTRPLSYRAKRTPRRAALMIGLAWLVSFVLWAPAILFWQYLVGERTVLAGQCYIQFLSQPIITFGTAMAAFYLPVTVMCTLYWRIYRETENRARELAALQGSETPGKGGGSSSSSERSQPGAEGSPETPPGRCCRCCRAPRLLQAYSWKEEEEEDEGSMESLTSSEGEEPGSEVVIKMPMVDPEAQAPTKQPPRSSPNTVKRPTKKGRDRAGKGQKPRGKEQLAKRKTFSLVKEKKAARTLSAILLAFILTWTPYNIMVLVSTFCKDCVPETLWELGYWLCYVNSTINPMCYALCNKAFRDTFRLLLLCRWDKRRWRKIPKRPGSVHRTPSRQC
M1 ag = human M1 muscarinic receptor agonism; P11229; CHO-K1 hM1, Fluo-8 calcium fluorescence, agonist mode; 0% DMSO, 100% acetylcholine EC100; activation, % at 3 µM; hit rate 0.33% among 360,000; AID 588814;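 active = activation above the run's mean compound activation plus 3 SD, cut at about 16% in these data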;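 note: peak over basal fluorescence ratio within a 140 s kinetic read after compound addition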
CHO-K1 Ca PAM = nonselective activator or artifact in parental CHO-K1 calcium assay; ATP EC20, Fluo-8 calcium fluorescence; 0% at ATP EC20, 100% at ATP max; activation, % at 3 µM; hit rate 0.02% among 360,000;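 active = activation above the run cutoff, the mean activation of all test compounds plus 3 SD, cut at about 40% in these data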;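 note: peak over basal fluorescence ratio in a 140 s read after ATP addition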
CHO-K1 Ca antag = nonselective inhibitor or artifact in parental CHO-K1 cells; ATP-induced calcium, Fluo-8 fluorescence; hit rate 0.6% among 360,000; inhibition, % at 3 µM;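 active = inhibition above a per-plate cutoff, the plate's mean sample inhibition plus 3 SD, cut at about 24% in these data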;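 note: 0% = DMSO plus EC80 ATP and 100% = DMSO alone without ATP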
M1 ag parental = counter-screen for M1 agonists: effect in parental CHO-K1 cells. Fluo-8 calcium fluorescence; scaled to maximal ATP response, vehicle zero. activation, % at 3 µM. hit rate 0.48% among 360,000; in the data active = activation above about 15%;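 note: untransfected CHO-K1 host cells lacking M1 receptor as counterscreen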
CHRM1 antagonist = blocks human M1 muscarinic receptor; CHO-K1 hM1, Fluo-8 calcium fluorescence, ACh EC80 antagonist; hit rate 1.3% among 360,000; inhibition, % at 3 µM; P11229;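 active = percent inhibition above its own plate's cutoff, namely the mean of that plate's compound wells plus 3 SD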;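 note: peak over basal fluorescence ratio during 140 s after agonist addition; 0% = ACh EC80 plus DMSO and 100% = DMSO alone without agonist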
Active calls of the source: *; . = no result shown; ! = repeats disagree.

SMILES	M1 PAM	M1 ag	CHO-K1 Ca PAM	CHO-K1 Ca antag	M1 ag parental	CHRM1 antagonist
CCCCOc1ccc(Br)cc1/C(C)=N/NC1=NCCN1	-22	-4	8	2	1	73*
FC(F)(F)c1ccc2c(c1)n(Cc1ccccc1)c1[n+]2CCCCC1	-25	-9	-4	-11	1	49*
CC1CCC(CN2CCN=C2Nc2ccccc2)CC1 (stereo not given)	-17	-11	-13	3	0	34*
Cc1cccnc1NC(=O)C1CCC1	15	1	19	-13	0	-17
COc1cccc2c(=O)n(CC(=O)Nc3ccccc3)ccc12	2	-3	14	10	-1	0
Cc1cc(C)nc(/N=C(\N)Nc2ccc(CC(=O)OC(C)C)cc2)n1	-30	15	-31	45*	37*	59*
COc1ccc(CNC(=O)c2sc(=O)n(Cc3ccccc3C)c2C)cc1	-7	34*	-9	6	17*	7
COc1cc(OC)cc(C(=O)NCC(=O)NC(C)CCc2ccccc2)c1 (stereo not given)	3	-2	5	-3	1	0
CC(C)(C)NC(=O)NC(=O)COC(=O)CNS(=O)(=O)c1ccc(Br)cc1Cl	0	-1	-15	11	5	8
Cc1ccc(N2C(=O)N(CC(=O)Nc3cc(F)ccc3C)C(=O)C2C)cc1 (stereo not given)	14	4	16	5	1	-17
Cc1ccc(NC(=O)c2ccc3nc[nH]c3c2)cc1C	5	-1	-1	2	18*	-7
CCOC(=O)N1CCC(NCCNC(=O)c2cccs2)CC1	-12	31*	-1	4	0	21
CCc1nc2c(OCC3COc4ccccc4O3)cccn2c1N(C)C(=O)c1ccccc1F (stereo not given)	-3	-4	10	-18	5	6
CC(C)C[C@H]1CN(CCCC[C@H]2CNC(=O)C(=O)N2Cc2ccccc2)C(=O)C(=O)N1CCc1ccc(O)cc1	.	.	14	-12	1	.
CC(C)CNC(=O)C(=O)Nc1cc2c3c(c1)C(C)C(=O)N3CCC2 (stereo not given)	9	-2	3	-4	1	-12
CCOc1ccccc1N(CC(=O)N1CCCCCC1)S(=O)(=O)c1ccc(C)cc1	-1	-6	-2	-3	0	1
N#CC1=C(N)NC(SCc2ccc(Br)cc2)=C(C#N)C12CCCCC2	-4	0	5	24*	8	13
O=C(CSc1n[nH]c(=O)n1C1CC1)c1ccc(F)cc1	10	-2	2	5	1	-14
FC(F)(F)c1cc(CCN2CCNC[C@@H]2CC2CCCCC2)cc(C(F)(F)F)c1	-8	12	20	-16	0	36*
O=c1c2ccccc2nc(/C=C/c2cccc([N+](=O)[O-])c2)n1CCCO	-4	-5	-5	28*	1	6
N#Cc1c(NC(=O)c2ccc(-c3ccccc3[N+](=O)[O-])o2)sc2c1CCCC2	8	4	-6	28*	-1	-14
Cc1onc(-c2c(F)cccc2Cl)c1C(=O)N1CCc2ccccc2C1	-6	-6	20	-7	0	27
COc1ccc(-c2ccc(SCC(=O)Nc3nccs3)nn2)cc1OC	-12	-1	-12	2	4	35*
CN1CCC(Oc2ccc(Sc3ccccc3)cc2)CC1	-1	12	11	-6	2	11
CC1CCCC(NC(=O)CSc2ncccn2)C1C (stereo not given)	10	0	-23	27*	-1	-4
SMILES	M1 PAM	M1 ag	CHO-K1 Ca PAM	CHO-K1 Ca antag	M1 ag parental	CHRM1 antagonist
CCc1ccc2nc(N(CCCN(C)C)C(=O)c3ccc(S(=O)(=O)N4CCCC4)cc3)sc2c1	-20	-5	10	-4	6	39*
CSCCC(NS(=O)(=O)c1cccc(C(F)(F)F)c1)C(=O)N(C)Cc1ccc2c(c1)OCCO2 (stereo not given)	-14	-1	-15	11	5	38*
CC[C@]1(C(=O)OC)[C@H]2C(=O)N(Cc3ccccc3)C(=O)[C@H]2[C@H]2CN(C)C(=NCc3ccccc3)N21	2	-11	7	-13	0	-4
COc1ccccc1C(=O)Nc1ccccc1N1CCN(C(=O)c2ccc(Cl)cc2)CC1	-2	-2	19	-5	5	8
CCOC(=O)C1CCCN(C(=O)COc2ccccc2O)C1 (stereo not given)	-23	74*	18	-11	0	62*
CC(C)(C)S(=O)(=O)N1C[C@H]2C(=CC[C@@H]3C(=O)N(c4ccccc4)C(=O)[C@@H]32)[C@H]1CCO	-3	-4	30	-15	1	1
CCN1C(=O)CSC1=Nc1ccc(C(=O)OC)cc1	5	0	5	-12	1	-7
CCc1noc(C)c1C(=O)OC(C)C(=O)Nc1ccccc1OC (stereo not given)	1	-5	3	3	1	-2
Cc1cc(NC(=O)C(C)SCC(=O)Nc2ccc(Br)cc2Br)no1 (stereo not given)	6	-4	18	-5	2	-5
CCN1CCN(c2ccc(S(=O)(=O)N3CCCCC3)cc2NC(=O)Cc2ccc(Cl)c(Cl)c2)CC1	-6	11	0	29*	18*	14
O=[N+]([O-])c1ccc(N(CC2CO2)S(=O)(=O)c2ccccc2)cc1 (stereo not given)	21	-10	-14	-2	1	-9
CCC(=O)c1ccc(OCC(=O)Nc2nc(-c3cccnc3)cs2)cc1	-10	-1	-4	12	8	27*
CCc1ccc(N(C(=O)c2ccoc2C)C(C(=O)NC2CCCC2)c2ccc(OC)cc2)cc1 (stereo not given)	-8	-6	-14	28*	-1	16
CCCC1CC(C)(C(=O)CSc2n[nH]c(-c3ccccc3)n2)OC1=O (stereo not given)	-15	-2	-3	10	0	30*
O=C(C[C@H]1C[C@H](C(=O)N2CCCCC2)[C@@]2(CCc3ccccc3)c3[nH]c4ccc(Cl)cc4c3CCN2C1=O)NCCC1=CCCCC1	-11	-1	-11	26*	0	21
CCc1nc2c(OCC(=O)c3ccc(F)cc3)cccn2c1N(C)C(=O)c1cccs1	4	0	-17	26*	4	2
COc1cc2c(cc1OC)CN(CC(=O)Nc1ccc(S(=O)(=O)N3CCCC3)cc1)CC2	-7	-5	5	-11	2	10
C(=C\c1ccccc1)/CN1CCN(C(c2ccnc3ccccc23)c2nnnn2-c2ccc3c(c2)OCCO3)CC1 (stereo not given)	-9	-6	3	-19	1	-16
